Measurements published in ChEMBL document CHEMBL1157539, “Thousands of chemical starting points for antimalarial lead identification” (Nature, 2010).

Key:
Type in all cases: functional
[1] = test system: Plasmodium falciparum; test: GSK_TCMDC: Inhibition of Plasmodium falciparum 3D7 in whole red blood cells, using parasite LDH activity as an index of growth. Test compounds present at 2uM
[2] = test system: Plasmodium falciparum; test: GSK_TCMDC: Inhibition of Plasmodium falciparum Dd2 in whole red blood cells, using parasite LDH activity as an index of growth. Test compounds present at 2uM
[3] = test system: HepG2; test: GSK_TCMDC: Percent inhibition of human HepG2 cell line. Test compounds present at 10uM.

SMILES | Inhibition [1] [%] | Inhibition [2] [%] | Inhibition [3] [%]
CCCC(N)C(=O)NC1CCN(c2c(F)c(N)c3c(=O)c(C(=O)O)cn4c3c2Oc2ccccc2-4)C1.Cl (configuration not stated) | 98 | 98 | 66
Nc1nc(N)c2c(ccc3c2ccn3Cc2ccc(Cl)cc2)n1 | 100 | 99 | 100
COc1ccc(-c2cccc(NC(=O)c3ccc(C#N)cc3)c2)cc1CNC(C)C.O=C(O)C(F)(F)F | 100 | 14 | 25
CCC(CC)CN1C(=O)C(C)(c2ccccc2)N=C1N.O=C(O)C(F)(F)F (configuration not stated) | 84 | 11 | 1
Br.CCOc1ccc(OCCCON2C(=N)N=C(N)NC2(C)C)cc1 | 97 | 94 | 63
CC1(C)CCCC(=Cc2ccc(Br)cc2)C1(O)Cn1ccnc1 (configuration not stated) | 99 | 69 | 7
COc1ccc2nc(-c3cc(-c4ccc(NC(=O)CN5CCOCC5)cc4)cnc3N)[nH]c2c1 | 100 | 72 | 52
CNc1ccc(CNCc2cccc(-c3ccc(-c4nc5cc(C(F)(F)F)ccc5[nH]4)cc3)c2)cc1.O=C(O)C(F)(F)F | 100 | 100 | 21
Cn1cncc1C(=O)Nc1cccc(-c2cccc(-c3nc4cc(F)ccc4[nH]3)c2)c1 | 100 | 45 | 16
O=C(Nc1ccc(C(=O)Oc2cccc3ccccc23)cc1)N[C@@H](Cc1ccc(O)cc1)C(=O)NC1CCN(Cc2ccc(O)cc2)C1.O=C(O)C(F)(F)F (some centres not stated) | 87 | 0 | 0
COc1ccc2nccc([C@@H](O)CN3CCC(NCCOc4cccc(F)c4F)CC3)c2c1.O=C(O)C(=O)O | 100 | 85 | 9
COc1ccccc1N1CCN(c2cccc(F)c2C#N)CC1 | 85 | 59 | 0
CC(=O)Nc1ccc(OCCN(CC(C)C)c2ccc(C(F)(F)F)c(C#N)c2)c(Cl)c1 | 96 | 95 | 13
Cc1[nH]c(C)c(-c2ccc(/C=C/c3ccccn3)cc2)c(=O)c1Cl | 97 | 96 | 0
Br.CCC(CCON1C(N)=NC(N)=NC1(C)C)c1ccc(Cl)cc1 (configuration not stated) | 94 | 95 | 66
CCOc1ccc2c(=NN=Cc3ccc(OC)c(OC)c3)cc(C)[nH]c2c1 | 100 | 58 | 22
Cc1nc(C(C)Nc2nncc(-c3ccc(Cl)cc3)n2)cs1 (configuration not stated) | 91 | 55 | 0
CC(C)(C)CCN1CCC(CNC(=O)c2cc(-c3cccc(Cl)c3)cs2)C1.O=C(O)C(F)(F)F (configuration not stated) | 99 | 13 | 50
CS(=O)(=O)CCNCc1ccc(-c2ccc3c(Nc4ccc(Cl)cc4F)ccnc3c2)o1 | 99 | 98 | 6
COc1ccc2nccc([C@@H](O)CN3CCC(NC(=O)C(=Cc4ccc(Cl)cc4Cl)c4ccc(-c5ccccc5)cc4)CC3)c2c1 | 100 | 98 | 1
O=c1cc(NCCCNC2CCCc3c2ccc2ccccc32)[nH]c2ccccc12 (configuration not stated) | 94 | 30 | 0
CCOc1cc(C(=O)N[C@@H](Cc2ccccc2)[C@H](O)CNCc2cc(OC)cc(OC)c2)cc(N2CCCS2(=O)=O)c1.Cl | 94 | 66 | 0
Cc1ccc(Cc2c[nH]c(NCCSCc3ccc(CN4CCOCC4)o3)nc2=O)cn1 | 95 | 0 | 2
CN(C)CCCNc1ncnc2c1[nH]c1ccc(Br)cc12 | 100 | 19 | 3
CC(=O)N(Cc1nc(-c2cc(Cl)c(Cl)s2)cs1)c1c(C)cccc1C | 98 | 95 | 5
O=C(/C=C/c1ccc(Cl)c(Cl)c1)NCCCCCN1CCC(NC(=O)Nc2cccc(Cl)c2Cl)CC1 | 100 | 35 | 99
COc1cc(NC(=O)CCCCCCCCN2CCN(C)CC2)c2ncccc2c1 | 82 | 36 | 8
CCCCN(CCCC)Cc1cc2ccccc2cc1O.Cl | 100 | 98 | 9
CCNc1cc(C(=O)N[C@@H](Cc2ccccc2)[C@H](O)CNC2CCCCC2)cc(N2CCCCS2(=O)=O)c1 | 99 | 98 | 11
